Laboratory results reported in PubChem BioAssay AID2284205 (EPA ToxCast).
Active and inactive are the calls of the source. The calls were made as follows: active = hit-call score of the fitted dose curve at least 0.9, where 1 is the maximum; inactive = score below 0.9.

Target: Peroxisome proliferator-activated receptor gamma (Homo sapiens) (UniProt P37231)
Assay: ERF_TW_NR_hPPARG: Eurofins (ERF) Nuclear Receptor (NR) Radioligand Binding LeadHunter Assay for human Peroxisome Proliferator-activated Receptor gamma (PPARg) Agonism, conducted at Taiwan lab site
Procedure: ERF_TW_NR_hPPARG is a biochemical, single-readout assay that uses extracted gene-proteins in a cell-free assay. Measurements were taken 24 hour after chemical dosing in a 96-well plate. See PPARgamma Human NHR Binding (Agonist Radioligand) Assay, Panlabs.ERF_TW_NR_hPPARG is an assay component calculated from the ERF_TW_NR_hPPARG assay. It is designed to measure radioligand binding using a type of binding reporter as detected by scintillation counting with radiometry technology.Data from the assay component ERF_TW_NR_hPPARG was analyzed at the assay endpoint, ERF_TW_NR_hPPARG, in the positive analysis fitting direction relative to DMSO as the negative control and baseline of activity. Using a type of binding receptor, gain-of-signal activity can be used to understand changes in binding receptor as they relate to gene PPARG.To generalize the intended target to other relatable targets, this assay endpoint is annotated to the nuclear receptor intended target family, where the subfamily is non-steroidal.
Human recombinant PPARgamma-LBD expressed in insect cells are used in modified Tris-HCl buffer pH 7.2. A 0.03 ug aliquot is incubated with 5 nM [3H]Rosiglitazone and 1 ug anti-GST antibody for 24 hours at 4C. Non-specific binding is estimated in the presence of 10 uM rosiglitazone. Receptors are counted to determine [3H]Rosiglitazone specifically bound. Compounds are screened at 10 uM.Test Sample Requirements: Minimum for 1) Screen: 25 ul of 10 mM stock -OR- 1 mg (pre-weighed). 2) Dose Response: 60 ul of 10 mM stock -OR- 1 mg (pre-weighed).

Chain of Peroxisome proliferator-activated receptor gamma (Homo sapiens) (P37231 whole entry, looked up): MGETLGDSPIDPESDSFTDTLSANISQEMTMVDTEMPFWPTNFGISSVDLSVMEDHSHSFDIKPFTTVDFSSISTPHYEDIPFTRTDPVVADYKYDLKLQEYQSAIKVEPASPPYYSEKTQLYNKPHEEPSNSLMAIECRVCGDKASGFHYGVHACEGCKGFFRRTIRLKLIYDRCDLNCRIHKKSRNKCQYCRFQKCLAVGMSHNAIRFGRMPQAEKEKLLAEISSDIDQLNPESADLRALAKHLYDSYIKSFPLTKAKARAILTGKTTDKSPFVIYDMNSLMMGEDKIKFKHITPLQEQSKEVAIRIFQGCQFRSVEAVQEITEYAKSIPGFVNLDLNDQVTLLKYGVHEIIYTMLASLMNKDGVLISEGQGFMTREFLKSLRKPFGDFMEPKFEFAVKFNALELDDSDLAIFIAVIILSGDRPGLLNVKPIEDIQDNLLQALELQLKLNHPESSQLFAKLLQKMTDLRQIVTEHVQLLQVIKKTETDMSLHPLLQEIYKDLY

Row | SMILES | AC50
1 | O=C(CC(=O)C(F)(F)C(F)(F)C(F)(F)F)c1cccs1 | 7.47 µM (active)
2 | O=S(=O)(O)C(F)(F)C(F)(F)C(F)(F)C(F)(F)C(F)(F)C(F)(F)C(F)(F)F | 31.7 µM (active)
3 | O=C(O)C(F)(F)C(F)(F)C(F)(F)C(F)(F)C(F)(F)C(F)(F)C(F)(F)C(F)(F)Cl | 13.4 µM (active)
